Assay outcomes deposited in PubChem by National Center for Advancing Translational Sciences (NCATS).
Most compounds without a hit are left out; they make up all but 1.4% or so of the library.
GALC G270D act: A Novel Cell-Based Assay to Identify Small Molecules for B -Galactocerebrosidase. 145M-Twi-hGALC-G270D cells (Twitcher mouse brain line with human GALC G270D), HMU-beta-Gal fluorescence, 48 h. AID 1159614, 2016. P54803. 0.1% of 45,000 active. Potency, µM (series often up to 57.5 µM), most hits filed as activators; note: nearly all actives have a fitted effect of over 65% in size
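Live 145M-Twi cells (Twitcher mouse brain-derived, GALC-null) stably expressing human GALC-G270D, with a wild-type GALC line, were compound-treated. Residual GALC activity was then read as fluorescence from 0.1 mM final HMU-β-gal at pH 5.2; higher signal means activation.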
B2AR arrestin ag: qHTS assay of beta-arrestin-biased ligands of beta2-adrenergic receptor: NCGC Sytravon Library Screen | HTLA Tango cells, beta-arrestin recruitment, luciferase luminescence, 18 h | Potency, µM (top dose mostly 46.1 µM), hits mostly activators | 44,000 tested, under 10 active | AID 1347077, 2019
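First, Tango cells carrying beta2-AR and beta-arrestin fusions received compound up to 46 microM. After 18 hr at 37 degrees C, luciferase substrate was added for 15 minutes, then luminescence gave %Activity for curve fitting.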
HTT prom inh: Primary qHTS for Identification of Small Molecule Inhibitors of Huntingtin Promoter Activity; HEK293 HTT promoter firefly luciferase reporter, 24 h; Potency, µM (highest dose often 57.5 µM), actives largely listed as inhibitors; 0.93% of 48,000 active; AID 1508623, 2021; note: nearly all actives have a fitted effect of over 50% in size
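HEK293 cells carrying firefly luciferase reporters were seeded at 2,500 per well in Opti-MEM and cultured for 24 h. They were then treated with compounds at up to 57.5 uM final for 24 h at 37 degrees C before Dual-Glo luminescence readout.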
HTT-AS promoter: Primary qHTS for Identification of Small Molecule Activators of Huntingtin-Antisense Promoter Activity. 0.24% of 48,000 active. Potency, µM (doses to about 57.5 µM), most hits filed as activators. HEK293 HTT-AS promoter firefly luciferase reporter, 24 h; response scale: percent change from vehicle, -100% = no light; note: nearly all actives have a fitted effect of over 55% in size
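Luminescence was read after Dual-Glo reagent and a 10 min room-temperature incubation. Values were normalized to vehicle (0% activity) and zero RLU (-100% activity). Reporter HEK293 cells had been exposed to compounds (up to 57.5 uM final) for 24 h.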
GALK inh: qHTS Assay for Inhibitors of Human Galactokinase (GALK): NCGC Sytravon Library Screen | P51570 | recombinant GALK, Kinase-Glo ATP luminescence, 1 h | Potency, µM (titrated, usually from 57.5 µM), usual class: inhibitors | 44,000 tested, under 10 active | AID 1347072, 2019
Target sequence (P51570 whole entry, looked up): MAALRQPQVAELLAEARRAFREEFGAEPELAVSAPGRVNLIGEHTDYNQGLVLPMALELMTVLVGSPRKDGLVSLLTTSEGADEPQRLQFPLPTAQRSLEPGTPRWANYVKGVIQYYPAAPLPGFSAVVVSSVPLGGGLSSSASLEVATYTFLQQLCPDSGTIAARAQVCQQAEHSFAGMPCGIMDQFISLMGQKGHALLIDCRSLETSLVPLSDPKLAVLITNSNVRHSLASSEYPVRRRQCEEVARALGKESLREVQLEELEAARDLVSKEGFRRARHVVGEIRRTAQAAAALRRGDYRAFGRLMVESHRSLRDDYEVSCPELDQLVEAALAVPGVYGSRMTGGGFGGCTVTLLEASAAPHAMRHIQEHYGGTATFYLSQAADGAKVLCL
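Luminescent ATP-depletion readout (Kinase-Glo Plus) after 1 h room-temperature incubation of human GALK (5 nM) with galactose 100 µM and ATP 35 µM, pH 8.0 HEPES/Mg2+ buffer; compounds tested in qHTS format.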
PTAP-TSG101 blk: qHTS Validation Assay for Inhibitors of HIV-1 Budding by Blocking the Interaction of PTAP/TSG101: Sytravon Library Screen | Fluorescence polarization, FITC-PTAP peptide/Tsg101, 20 min | Potency, µM (titrated, usually from 115 µM), usual class: inhibitors | 44,000 tested, under 10 active | AID 1347069, 2019
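qHTS FP binding, 20 min r.t.: 10 uM Tsg101 domain + 50 nM FITC-PTAP peptide, pH 7.5 HEPES buffer with TCEP and EDTA.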
Hits are given with their value; . = inactive; ? = inconclusive; / = no result shown. Calls come from the whole dose curve; as a rule, active = well fitted curve in the direction sought with a large enough effect; inconclusive = small, poorly fitted or top-dose-only effect, or another doubt; inactive = no such curve, though single readings can be large; an effect the other way counts as inactive or inconclusive.

SMILES	GALC G270D act	B2AR arrestin ag	HTT prom inh	HTT-AS promoter	GALK inh	PTAP-TSG101 blk
COc1ccc(-c2nc3ccccc3s2)cc1NC(=O)c1cccc([N+](=O)[O-])c1C	.	.	.	2µM	.	.
CCOC(=O)c1c(NC(=O)COc2ccc(OC)cc2)sc(C(=O)N(CC)CC)c1C	.	.	11.2µM	.	.	.
NS(=O)(=O)c1ccc(NC(=O)c2ccc3c(c2)CCN3S(=O)(=O)c2ccccc2)cc1	.	.	.	.	.	.
COc1ccc(-c2nc3ccccc3s2)cc1NC(=O)c1ccc(C#N)cc1F	.	.	.	.	.	.
Cc1ccc(-c2noc(CCCC(=O)NCc3ccco3)n2)cc1	.	.	3.5µM	.	.	.
CC(C)(CC(=O)NCc1ccc(Cl)cc1Cl)CC1=NS(=O)(=O)c2ccccc2N1	.	.	20µM	.	.	.
Cc1cccc(NC(=O)CSc2nnc(-c3cccs3)o2)c1	.	.	.	25µM	.	.
CC(=O)N1c2c(cc(Br)cc2S(=O)(=O)Nc2ccc(OC(F)(F)F)cc2)CC1C (stereo unspecified)	.	.	25µM	.	.	.
COc1ccc(NC(=O)Nc2nnc(C)s2)cc1	.	.	.	11µM	.	.
CCC1=C(c2ccc(C)cc2)S(=O)(=O)N=C1N1CCC(C(=O)NCc2ccc(C)cc2)CC1	.	.	?	.	.	.
CC(C)c1nn2c(=O)cc(COC(=O)c3cccs3)nc2s1	.	.	.	4µM	.	.
COc1cc(Cl)c(S(=O)(=O)N2CCN(c3c(C)cccc3C)CC2)cc1Cl	.	.	.	.	.	.
Fc1ccc(-n2ncc3c(NCCC4=CCCCC4)ncnc32)cc1	.	.	.	10µM	.	.
COc1ccc(Cl)cc1NC(=O)Cn1nc(C(F)(F)F)c2c1CCC2	.	.	.	.	.	.
CCOC(=O)c1ccc(NC(=O)CCCn2nc(C)c3sc4ccccc4c3c2=O)cc1	.	.	.	.	.	.
CC(C)c1nn2c(=O)cc(COC(=O)c3ccccc3Cl)nc2s1	.	.	.	?	.	.
CCN(C(=O)CSc1nc2ccccc2nc1Cc1ccc(F)cc1)c1cccc(C)c1	.	.	.	.	.	.
Cc1cccc(NC(=O)CCCn2nc(C)c3c(C)n(-c4ccccc4)nc3c2=O)c1C	.	.	.	.	.	.
COC(=O)c1c(NC(=O)/C(C#N)=C/c2ccccc2)sc2c1C(C(=O)OC)CC2 (stereo unspecified)	.	.	.	.	.	.
CCOc1ccc(CNC(=O)C2CCN(c3nnc(-n4c(C)ccc4C)s3)CC2)cc1	.	.	14µM	.	.	.
COc1ccc(CN2CCc3c(c(=O)n4ncc(C(=O)N5CCN(c6ccc(F)cc6)CC5)c4n3C)C2)cc1	.	.	12.6µM	.	.	.
Cc1ccc(-n2ccnc(NCc3ccccc3)c2=O)cc1C	.	.	?	.	.	.
CCOc1ccc(CCNC(=O)CCSCc2ccc(Cl)cc2)cc1OCC	.	.	.	.	.	.
COc1ccc(-c2cn3nc(SCC(=O)Nc4ccccc4F)ccc3n2)cc1	.	.	3.98µM	.	.	.
CCOc1ccc(CN2CCN(Cc3ccc4c(c3)c3ccccc3n4CC)CC2)cc1	.	.	31.6µM	.	.	.
CCc1nc(C)cn1S(=O)(=O)c1ccc(Cl)c(Cl)c1OC	.	.	13µM	.	.	.
